In PubChem BioAssay (NCATS):
Results filed as inconclusive are left out. A number with no mark means an inactive call. Calls follow the shape of the dose curve; as a rule, active = well fitted cell-killing curve with a large enough effect; inconclusive = small, poorly fitted or top-dose-only effect; inactive = no such curve, though single readings can be large or run the other way.

Experiment: Cell Viability - LYMP2-001 (AID 921);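 also: 0% = DMSO only and full inhibition = tetraoctylammonium bromide control wells; nearly all actives have a fitted effect of over 70% in size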
Details: LYMP2-001 lymphoblastoid cell viability; series mostly up to 92.2 µM; activity change, negative = cytotoxic: at the top concentration
Excerpt: NIH Chemical Genomics Center [NCGC]
NIH Molecular Libraries Screening Centers Network [MLSCN]
National Institutes of Environmental Health Sciences [NIEHS]
National Toxicology Program [NTP]
We have developed a 1536-well cell-based assay for quantitative high throughput screening (qHTS) against a number of cell lines to determine in vitro cytotoxicity of small molecules. This particular assay uses a human lymphoblastoid cell line (LYMP2-001) purchased from Coriell Institute for Medical Research.
NCGC Assay Protocol Summary:
The CellTiter-Glo luminescent cell viability assay (Promega) is a homogeneous method to measure the number of viable cells in culture. The end point readout of this assay is based on quantitation of intracellular ATP, an indicator of metabolic activity, using the luciferase reaction. Luciferase catalyzes the oxidation of beetle Luciferin to oxyluciferin and light in the presence of ATP. The luminescent signal is proportional to amount of ATP present.
Using the CellTiter-Glo luminescent cell viability assay, the amount of cellular ATP was measured in the lymphoblastoid cell line with complete culture medium following compound treatment for 24 hours. The assay was performed in opaque white Kalypsys 1536-well plates. In the screen, tetraoctylammonium bromide was used as positive control. Library compounds were measured for their ability to cause acute toxicity in the cell line, as reflected by a decrease in intracellular ATP levels, in a concentration-dependent manner. […] AC50 values were determined from concentration-response data modeled with the standard Hill equation.
qHTS protocol for CellTiter Glo lymphoblastoid cellular assay
[Step] [Parameter] [Value] [Description]
1. Reagent; 5 uL; 2500 lymphoblastoid cells/well
2. Time; 5 hr; 37 C incubation
4. Controls; 23 nL; Tetraoctylammonium bromide 6.4pM to 92 uM
5. Time; 24 hr; 37 C incubation
6. Reagent; 5 uL; CellTiter Glo reagent
7. Time; 30 min; Room Temperature
8. Detection; Luminescence; Viewlux plate reader
Keywords: cell viability, cytotoxicity, lymphoblastoid cell line, luminescence, NTPHTS, NTPHTS_NCGC, NIEHS, DSSTox, MLSMR, MLSCN, NIH Roadmap, qHTS, NCGC

Compound | activity change, negative = cytotoxic
COC(=O)CS | 5.97%
Cc1ccc(C)c(N)c1 | -3.78%
ClCCl | -6.11%
NC(=O)c1ccccc1[N+](=O)[O-] | -6.97%
O=Cc1ccc(C(=O)O)cc1 | -16.6%
CC(=O)Nc1ccc(N)cc1 | -16.9%
CCCOCC(C)O (stereo not given) | 5.68%
O=C(O[C@@H](C(=O)O)[C@@H](OC(=O)c1ccccc1)C(=O)O)c1ccccc1 | -3.91%
CC(=O)c1ccccn1 | -16.7%
CC(=O)c1ccc([N+](=O)[O-])cc1 | -23.6%
Cc1ccc2oc(=O)ccc2c1 | 2.45%
CNc1ccccc1 | -9.77%
C=C(C)C(=O)OCCCCCCCCCC | -16.8%
Nc1nc(-c2ccccc2)cs1 | 3.84%
CC1CCC2CC1C2(C)C (stereo not given) | -8.92%
CNC(=O)c1ccccc1 | -9.27%
Cc1cc(C2(c3cc(C)c(O)cc3C)OS(=O)(=O)c3ccccc32)c(C)cc1O | -14.5%
OC(CCl)CCl | -6.99%
Cc1ccc2ncccc2c1 | 6.72%
Cc1c(C(=O)O)cccc1[N+](=O)[O-] | 4.13%

Compound | activity change, negative = cytotoxic
CC(=O)c1ccccc1[N+](=O)[O-] | -19.6%
CCCCC=O | -19.8%
Cc1ccc2cccnc2c1 | -9.47%
CC(CCl)OC(C)CCl (stereo not given) | 13.2%
C=CCOC(=O)CCCCCCCC | -18%
Cc1cccc(C)c1[N+](=O)[O-] | -5.71%
CCCCC(CC)COC(=O)CCCCC(=O)OCC(CC)CCCC (stereo not given) | -14.5%
Cc1ccc(Cl)cc1N | 7.44%
Nc1cc(Cl)c(N)c(Cl)c1 | -7.61%
O=C1NC(=O)c2cc([N+](=O)[O-])ccc21 | -9.02%
FB(F)F | -31.1%
COc1ccccc1[N+](=O)[O-] | -8.19%
COc1ccc(N)c(OC)c1 | -1.78%
CCCCCCC(=O)O | -6.5%
C=CCCC | -4.33%
CCOc1ccc(NC(C)=O)cc1N | -6.86%
CC(=O)c1cc(C)oc1C | 10.7%
O=[N+]([O-])c1ccc2nc[nH]c2c1 | -11.8%
O=[N+]([O-])c1ccc(Cl)cc1Cl | -15.8%
Cc1cccc(C(=O)O)c1 | 0.793%
